Assay results: PubChem BioAssay AID687001 (Broad Institute, 2013)
Entries with a potency or affinity are not part of this list. Activity calls are given as the source filed them.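 How the source made its calls: active means signal-lowering compounds whose fitted half-maximal concentration is at or below twice the top tested dose in every run; inconclusive means runs disagree, flat 30 to 70% inhibition, or poor curve fit; inactive means the rest.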

target: Protein S100-A4 (Homo sapiens) (UniProt P26447); experiment: human S100A4 peptide interaction inhibition curves – biochemical, fluorescence polarization, cherry-picked hits, dose response (AID 687001); settings: FP, S100A4/TAMRA-myosin IIA peptide binding; series mostly up to 11 µM
Sequence (P26447 whole entry, looked up): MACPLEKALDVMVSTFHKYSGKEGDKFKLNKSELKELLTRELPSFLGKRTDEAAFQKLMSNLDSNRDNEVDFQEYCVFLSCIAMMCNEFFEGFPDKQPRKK

outcome, inactive:
O=C(C[C@H]1CC[C@H](NS(=O)(=O)c2cccc(F)c2)[C@@H](CO)O1)NCc1ccc2c(c1)OCO2
CCN1C(=O)[C@H]2[C@@H](c3ccc(-c4ccc5c(c4)OCO5)c(OC)c3)N[C@@](C)(C(=O)OC)[C@H]2C1=O
C[C@H]1CN([C@@H](C)CO)C(=O)c2cc(C#CC3CCCCC3)cnc2O[C@H]1CN(C)Cc1cncnc1
C=CCn1c(C)nnc1SCC(=O)Nc1ccccc1C(=O)NC1CC1
O=C(CSc1ccc(Cl)cc1)NC1CC1
CCCNC(=O)C(Cc1ccc(C(F)(F)F)cc1)NC(=O)c1ccc2ccccc2n1 (stereo not drawn)
C[C@H](CO)N1C[C@H](C)[C@@H](CN(C)Cc2ccc(C(=O)Nc3ccccc3N)cc2)Oc2c(NC(=O)C3CCCCC3)cccc2C1=O
Cc1cnc(CN(C)C(=O)C2CCC(=O)N(CCc3ccccc3)C2)[nH]1 (stereo not drawn)
COCCNC(=O)C[C@@H]1CC[C@H]2[C@@H](COC[C@H](O)CN2Cc2cccc(-c3ccncc3)c2)O1
CCCNC(=O)N1[C@@H]2c3ccc(-c4ccccc4OC)c(=O)n3C[C@@H]2[C@@H](CO)[C@@H]1C(=O)NC1CCC1
CO[C@H]1CN(C)C(=O)c2cc(NC(=O)Nc3ccc(C(F)(F)F)cc3)ccc2OC[C@H](C)NC[C@H]1C
COc1ccccc1-c1ccc2c(c1)O[C@H](CN(C)C(C)=O)[C@@H](C)CN([C@@H](C)CO)S2(=O)=O
CCCCN(CC(=O)NC1CCCC1)C(=O)C(=O)Nc1ccc2c(c1)OCCO2
CNc1nc(-c2ccc(S(=O)(=O)N3CCCCC3)cc2)cs1
C[C@@H]1CN([C@@H](C)CO)C(=O)c2cc(NC(=O)CCC(F)(F)F)ccc2O[C@@H]1CN(C)C(=O)Nc1ccc(F)cc1
C[C@@H]1CN([C@@H](C)CO)C(=O)c2cc(C#Cc3ccccc3)cnc2O[C@H]1CN(C)C(=O)c1ccccc1F
Cc1cc(=O)n2nc(N3CCC(C(=O)NCc4ccccc4)CC3)sc2n1
O=C(C[C@H]1CC[C@H](NC(=O)Nc2ccccc2F)[C@@H](CO)O1)NCc1ccc(-c2ccccc2)cc1
O=C1NC[C@H](c2ccccc2)OC(=O)[C@H](Cc2ccc(F)cc2)C/C=C\C[C@H]1CC(=O)N(CCO)Cc1ccccc1
Cc1ccc(C(=O)N/C(=C/c2ccc(C(C)C)cc2)C(=O)NCCCN2CCOCC2)cc1
CNC[C@@H]1Oc2ccc(NC(=O)Nc3cccc4ccccc34)cc2C(=O)N([C@H](C)CO)C[C@@H]1C
O=C(C[C@H]1C=C[C@H](NC(=O)CCN2CCCCC2)[C@H](CO)O1)Nc1nccs1
COc1cccc(NC(=O)CN(C)C(=O)c2ccc(N3CCCCC3)c([N+](=O)[O-])c2)c1
O=C(Nc1ccccc1F)N1CC(=O)N2[C@H](CO)[C@@H](c3ccc(-c4ccccc4)cc3)[C@H]2C1
Cc1ccc(C(=O)N2CCN(c3ccc4c(c3)C3CC4CCN3C(=O)OCc3ccccc3)CC2)cc1 (stereo not drawn)
Oc1ccc(-c2cc(-c3ccc(O)cc3)nc(-c3ccccc3)n2)cc1
CN(CC(=O)Nc1cccc(F)c1)C(=O)c1cccc(S(=O)(=O)N2CCN(Cc3ccccc3)CC2)c1
CC(=O)N(C)C[C@@H]1Oc2cc(C#CCC(C)C)ccc2S(=O)(=O)N([C@H](C)CO)C[C@@H]1C
CC(NC(=O)C(=O)NCc1cccs1)c1ccccc1 (stereo not drawn)
COc1ccc(S(=O)(=O)N(C)C[C@H]2Oc3ncc(-c4ccncc4)cc3C(=O)N([C@@H](C)CO)C[C@H]2C)cc1
Cc1ccc(S(=O)(=O)Nc2ccc3c(c2)nc(CCN2CCN(c4ccccn4)CC2)n3C)cc1
CC(C)C#Cc1cnc2c(c1)C(=O)N([C@H](C)CO)C[C@H](C)[C@H](CN(C)C(=O)Nc1ccc(F)cc1)O2
O=C(C[C@@H]1CC[C@@H]2[C@H](COC[C@H](O)CN2C(=O)c2cccnc2)O1)NCc1ccc(Cl)cc1
Cc1ccc(OC(=O)N(C)C[C@@H]2OCc3cn(nn3)CCCC(=O)N([C@H](C)CO)C[C@H]2C)cc1
Cc1nn(C)cc1S(=O)(=O)Nc1ccc(C(F)(F)F)cc1
O=C(Cc1ccccn1)N[C@@H]1CC[C@@H](CCNS(=O)(=O)c2cccc(F)c2)O[C@H]1CO
CN1CCc2c(sc(NC(=O)C3COc4ccccc4O3)c2C(N)=O)C1 (stereo not drawn)
C[C@@H]1CN([C@H](C)CO)C(=O)Cc2cc(NC(=O)CCN3CCOCC3)ccc2O[C@H]1CN(C)Cc1ccc2c(c1)OCO2
